# An excerpt weighted towards active compounds, which were near 21% of everything screened.
# ClpP mod = qHTS Assay for Activators of ClpP; purified B. subtilis ClpP, FRET peptide cleavage, 20 min; 340,000 compounds, 1.9% hits; ATP-dependent Clp protease proteolytic subunit (Bacillus subtilis (strain 168)), P80244; Potency, µM (doses to about 57.5 µM); active = well fitted falling curve with a large enough effect; inconclusive = small, poorly fitted or top-dose-only effect; inactive = no such curve, though single readings can be large or run the other way; also: the source files actives as falling curves though it sought activators and does not explain the sign; nearly all actives have a fitted effect of over 65% in size
#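 Purified B. subtilis ClpP, 10 microg/mL final in Tris/HCl pH8 with KCl, BSA, glycerol and Tween-20, cleaved an Abz/nitrotyrosine-quenched decapeptide. Fluorescence (ex 320, em 430) was read at 0 and 20 min at room temperature. Delta was normalized to 5.8 microM ADEP and DMSO/no-enzyme controls.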
# IL-1B inflam inh = inhibitors of inflammasome signaling (IL-1 beta secretion) | activity change, % at 57.5 µM | 360,000 compounds, 4.7% hits | AID 743279 | THP-1 LPS/ATP IL-1B secretion, AlphaLISA, 16 h; stronger effect = lower value; in the data active = activity change below about -50%; inconclusive = mostly about -30% to -49%
#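 Secreted IL-1B measured by AlphaLISA bead assay after 16 h compound exposure of THP-1 cells; compounds (final up to 57.5 uM) added 1 h before LPS (250 ng/mL) and ATP (1.25 mM) stimulation; lower signal means less secretion.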
# D3 antag = blocks the human D3 dopamine receptor; AID 652054; 360,000 compounds, 2.5% hits; P35462; D3R cells, DiscoveRx beta-arrestin luminescence, antagonist mode; stronger effect = lower value; max response, negative = inhibition, %; in the data active = max response below about -50%; inconclusive = no clear call, values can overlap the other calls
# Target sequence (P35462 whole entry, looked up): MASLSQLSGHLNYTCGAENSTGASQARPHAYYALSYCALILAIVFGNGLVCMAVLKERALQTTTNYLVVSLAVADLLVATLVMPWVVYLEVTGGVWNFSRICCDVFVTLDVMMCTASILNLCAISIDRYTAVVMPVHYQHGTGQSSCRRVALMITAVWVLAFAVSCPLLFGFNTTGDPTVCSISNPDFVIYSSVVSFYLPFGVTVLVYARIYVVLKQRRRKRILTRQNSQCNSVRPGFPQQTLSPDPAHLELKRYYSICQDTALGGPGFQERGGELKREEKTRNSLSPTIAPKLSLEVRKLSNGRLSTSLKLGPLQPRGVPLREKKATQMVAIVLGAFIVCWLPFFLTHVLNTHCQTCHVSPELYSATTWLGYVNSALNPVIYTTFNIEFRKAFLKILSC
#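 Cells expressing the human receptor were seeded at 1500 cells/well, incubated overnight at 37 degrees C in 5% CO2, then exposed to library compounds with dopamine controls for 90 minutes at 37 degrees C before luminescent detection.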
# D3 ag = agonists of human D3 dopamine receptor | P35462 | D3R DiscoveRx beta-arrestin cells, luminescence, 90 min | max activation, % | 410,000 compounds, 0.58% hits; in the data active = max activation above about 30%
#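 Cells at 1500/well, incubated overnight, then treated with pinned compounds (dopamine as control) for 90 min at 37 degrees C. DiscoveRx reagent added for 30 - 60 minutes at room temperature; luminescence read.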
# DT40 TDP1 CPT = DT40-hTDP1 cell growth loss with CPT; AID 686979; 420,000 compounds, 12% hits; chicken DT40 Tdp1-/-;hTDP1 cells + 20 nM CPT, ATP luminescence, 48 h; Potency, µM (doses to about 46.2 µM), hits mostly inhibitors; also: nearly all actives have a fitted effect of over 55% in size
#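 Cell growth measured by CellTiter-Glo luminescence after a minimum 48 h, 37 C compound exposure with 20 nM CPT in Tdp1-knockout DT40 cells stably expressing hTDP1, seeded 400/well; qHTS titration format.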
# DT40 TDP1 no CPT = qHTS for Inhibitors of human tyrosyl-DNA phosphodiesterase 1 (TDP1): qHTS in cells in absence of CPT | DT40 Tdp1-/- hTDP1 cells, no CPT, ATP luminescence, 48 h | Potency, µM (top dose mostly 46.2 µM), usual class: inhibitors | 420,000 compounds, 15% hits | AID 686978, 2013; also: nearly all actives have a fitted effect of over 55% in size
#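 Growth of hTDP1-complemented DT40 Tdp1-knockout cells is measured by ATP luminescence after at least 48 hr compound exposure at 37 °C, with DMSO substituting for the 20 nM CPT used in the parallel screen.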
# Numbers stand for hits; – = inactive; ? = inconclusive; · = not tested or not shown. Unless noted, calls follow the shape of the dose curve; as a rule, active = well fitted inhibition curve with a large enough effect; inconclusive = small, poorly fitted or top-dose-only effect; inactive = flat fitted curve, though single readings scatter.
SMILES,ClpP mod,IL-1B inflam inh,D3 antag,D3 ag,DT40 TDP1 CPT,DT40 TDP1 no CPT
COc1ccc(NC(=O)c2nc(C)n(-c3ccc([N+](=O)[O-])cc3)n2)cc1,·,–,–,–,–,–
COc1cc(C(=O)O/N=C2\C=CC(=O)C(C)=C2)cc(OC)c1OC,–,-71.8,-57.4,–,6.51µM,16.4µM
O=c1[nH]c(SCc2cccc(Cl)c2)nc2[nH]ncc12,–,–,–,–,?,–
CC(C)CSc1nc(N)nc2c1ncn2C1OC(CO)C(O)C1O (stereo not given),·,–,–,–,–,–
COc1ccc(C)cc1NC(=O)CSc1nc2ccccc2nc1N1CCCC1,–,–,–,–,?,21µM
COCC(=O)N1CCC2(CCCN(C(=O)Nc3cccc(C#N)c3)C2)CC1,·,·,·,·,–,–
COC(=O)c1ccc(/C=C/c2ccc3cccc(OC)c3n2)cc1,13µM,–,–,31,?,?
Cc1ccc(CN2CCCCC2C(=O)Nc2ccc(Oc3cccnc3)cc2)o1 (stereo not given),–,–,–,–,5.17µM,7.31µM
Cc1nn(CC(=O)Nc2ccc3c(c2)nc2n3CCN(C3CCCCC3)C2)c(=O)c2ccccc12,·,–,–,–,?,?
COc1cc2nc(CN3CCC(Cc4ccccc4)CC3)[nH]c(=O)c2cc1OC,–,–,–,–,?,?
O=C(NC1CCCCC1)C(c1cccs1)N(Cc1cccs1)C(=O)c1cccs1 (stereo not given),–,-66,–,–,18µM,16µM
CSc1ccc(C(=O)N2CCc3ccc(NC(=O)c4ccccn4)cc3C2)cc1,–,–,–,–,?,?
Cc1ccc(NCCCCO)cc1C,·,–,–,–,–,?
COc1ccc(-c2cc([C@H]3[C@@H]4C=CCC[C@@]4(C)C(=O)N3Cc3ccccc3)ccc2F)cc1OC,–,–,–,–,26µM,?
O=C(N[C@H]1CCC(=O)N([C@H](CSc2ccccc2)Cc2ccccc2)CC1)OCc1ccccc1,–,–,?,–,?,20µM
CN(CC(=O)Nc1ccc(F)c(F)c1F)C(=O)Cc1ccc(S(=O)(=O)N2CCOCC2)s1,–,–,–,–,?,–
CCN(CC(=O)Nc1ccc2c(c1)OCCO2)C(=O)/C=C/c1ccc([N+](=O)[O-])cc1,–,–,–,–,–,–
CCOc1ccc(CO[C@@H]2O[C@H](CO)[C@@H](O)[C@H](O)[C@H]2NC(C)=O)cc1OC,–,–,–,–,–,–
CCN(CC(=O)Nc1ccc(OC)cc1)CC(=O)Nc1cccc(C#N)c1,–,–,–,–,–,–
O=C(c1cccc(S(=O)(=O)N2CCc3ccccc32)c1)N1CCN(c2ccccn2)CC1,·,–,–,–,?,23µM
Cc1ccc(-c2nc(CS(=O)CC(=O)NCCc3ccc(Cl)cc3)c(C)o2)cc1 (stereo not given),–,·,·,–,?,?
O=C(c1cc(-c2cccc(Cl)c2)nc2ccccc12)N1CCCC1,–,–,–,–,?,?
COc1ccccc1NC(=O)C(=O)/C=C(\O)c1ccccc1,·,·,–,–,14.6µM,14.6µM
C=CCC1CCC/C(=N\NS(=O)(=O)c2ccc(C)cc2)C1 (stereo not given),–,–,–,–,?,–
N#C/C(=C\C1=C(N2CCOCC2)C(=C\c2ccc(Cl)cc2)/CC1)C(=O)Nc1ccccc1F,–,–,–,–,16µM,12µM
SMILES,ClpP mod,IL-1B inflam inh,D3 antag,D3 ag,DT40 TDP1 CPT,DT40 TDP1 no CPT
CC(C)(C)c1ccc(C(=O)CCCN2CCC(OC(c3ccccc3)c3ccccc3)CC2)cc1,·,·,·,·,12µM,6µM
CC(C)c1ccc(S(=O)(=O)N2CCC(C(=O)N3CCN(c4cccc(Cl)c4)CC3)CC2)cc1,–,–,–,–,26µM,?
Cc1nc2ccccc2n1CC(=O)NCc1ccccc1,–,–,-50,–,9.2µM,12µM
NC(=O)c1ccccc1NC(=O)COc1ccc2c(c1)OCO2,·,–,–,–,–,?
Cc1ccc(S(=O)(=O)N2CCCC2CNC(=O)C(=O)Nc2ccccc2)cc1 (stereo not given),?,?,–,–,29µM,?
CCN(CC)S(=O)(=O)c1ccc(NCCc2ccccn2)nc1,·,–,–,–,–,–
O=C(NS(=O)(=O)N1CCCC1)C1=C(N2CCCC2)COC1=O,–,–,–,–,–,–
